From PubChem BioAssay (NCATS)
Records with an inconclusive call do not appear. Activity calls are given as the source filed them. The call rests on the fitted dose curve; in most records, active means well fitted curve in the direction sought with a large enough effect; inconclusive means small, poorly fitted or top-dose-only effect, or another doubt; inactive means no such curve, though single readings can be large; an effect the other way counts as inactive or inconclusive.

Columns and labels:
[1] = tested on: Zika virus NS2B-NS3 protease (linked construct); test: Primary screen NINDS Rhodamine qHTS for Zika virus inhibitors (AID 1347160); further: on the % scale 0 is the no-effect control and ±100 the full control effect; nearly all actives have a fitted effect of over 55% in size
In short: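 Kinetic fluorescence (Ex 480 nm, Em 540 nm) over 15 min with 1.5 microM Rhodamine110 peptide and 25 nM linked protease.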

[2] = Primary qHTS for inhibitors of nuclear receptor binding SET domain protein 2 (NSD2) in an isogenic RCH-ACV NSD2 p.E1099K mutant (9B) (AID 1645876); further: potency means the concentration at half of the fitted maximal effect; nearly all actives have a fitted effect of over 70% in size
[3] = Primary qHTS for inhibitors of nuclear receptor binding SET domain protein 2 (NSD2) in an RCH-ACV wild type WT cells (2C) (AID 1645877); further: potency means the concentration at half of the fitted maximal effect; nearly all actives have a fitted effect of over 70% in size
[4] = biological target: Glutathione peroxidase 1 (Homo sapiens) (UniProt P07203); test: Primary qHTS Assay for Inhibitors of Recombinant Selenoprotein Glutathione Peroxidase 1 (GPX1) (AID 1845191); further: nearly all actives have a fitted effect of over 65% in size
Glutathione peroxidase 1 (Homo sapiens), sequence (P07203 whole entry, looked up): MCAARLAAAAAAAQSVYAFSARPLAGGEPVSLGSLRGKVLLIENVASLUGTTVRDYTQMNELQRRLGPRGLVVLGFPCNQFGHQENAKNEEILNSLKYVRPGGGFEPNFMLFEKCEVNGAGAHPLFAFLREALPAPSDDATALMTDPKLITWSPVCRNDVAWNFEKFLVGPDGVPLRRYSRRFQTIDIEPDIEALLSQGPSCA
In short: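 GR-coupled assay: compounds preincubated 30 min at room temperature with GPX1, then reaction started with CHP; final 10 nM GPX1, 1 mM GSH, 0.5 mM CHP, 0.5 mM NADPH, 100 nM GR, 0.01% BSA, pH 7.5 Tris buffer. NADPH fluorescence (340/450 nm) read at 0 and 15 min.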

[5] = biological target: Phospholipid hydroperoxide glutathione peroxidase GPX4 (Homo sapiens) (UniProt P36969); test: Primary qHTS Assay for Inhibitors of Recombinant Selenoprotein Glutathione Peroxidase 4 (GPX4) (AID 1845192); conditions: outcome: dose series up to 50 µM unless noted; further: on the % scale 0 is the no-effect control and ±100 the full control effect; nearly all actives have a fitted effect of over 65% in size
Phospholipid hydroperoxide glutathione peroxidase GPX4 (Homo sapiens), sequence (P36969 whole entry, looked up): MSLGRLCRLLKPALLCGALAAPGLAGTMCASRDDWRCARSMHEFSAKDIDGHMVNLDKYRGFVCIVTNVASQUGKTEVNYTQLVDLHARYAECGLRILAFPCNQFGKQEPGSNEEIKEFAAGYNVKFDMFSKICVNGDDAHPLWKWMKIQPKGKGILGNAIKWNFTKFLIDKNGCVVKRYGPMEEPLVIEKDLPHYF
In short: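 GR-coupled assay: recombinant GPX4 preincubated 30 min with compound at room temperature; final 200 nM GPX4, 1 mM GSH, 0.5 mM cumene hydroperoxide, 0.5 mM NADPH, 100 nM GR, 0.01% BSA, pH 7.5 Tris. NADPH fluorescence (340/450 nm) read at 0 and 15 min.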

[6] = biological target: Luciferin 4-monooxygenase (Photinus pyralis) (UniProt P08659); test: Primary firefly luciferase (FLuc) qHTS assay for identification of artifact compounds. (AID 1845220); further: nearly all actives have a fitted effect of over 60% in size
In short: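 Enzymatic FLuc inhibition assay: compounds pre-exposed to luciferin/ATP (10 uM each) for 15 min, then purified P. pyralis enzyme at 10 nM added. Read-out: luminescence at 5 min.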

[7] = tested on: Nanoluciferase (engineered Oplophorus gracilirostris luciferase); test: Primary Nanoluciferase (NLuc) qHTS assay for identification of artifact compounds. (AID 1845222);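 further: NLuc secreted into diluted conditioned medium of S16 cells; 0% = DMSO and -100% = no enzyme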
In short: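 S16 cell supernatant NLuc, 1:55; cpds qHTS; 15 min RT dark; Nano-Glo substrate 1:100, 5 min; luminescence; Hill fit of % inhibition.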

[8] = tested on: Es-2; test: Primary qHTS to identify gynecologic anti-cancer compounds using libraries of approved drugs and bioactive compounds (AID 1345084); conditions: Gynecologic cancer cell panel viability, ATPlite luminescence, 48 h; series mostly up to 57.5 µM; further: nearly all actives have a fitted effect of over 55% in size; further: potency means the concentration at half of the fitted maximal effect
In short: (§1)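 Five-concentration response, 48 h; readout is ATP-driven luciferase luminescence.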

[9] = tested on: HeLa; test: as above; conditions: Gynecologic cancer cell panel viability, ATPlite luminescence, 48 h; series mostly up to 57.5 µM
In short: as §1

[10] = tested on: Hek293T; test: as above; conditions: Gynecologic cancer cell panel viability, ATPlite luminescence, 48 h, control line for the selectivity index; series mostly up to 57.5 µM
In short: as §1

[11] = tested on: JEG-3; test: as above; conditions: Gynecologic cancer cell panel viability, ATPlite luminescence, 48 h; series mostly up to 57.5 µM
In short: as §1

[12] = tested on: OV90; test: as above; conditions: Gynecologic cancer cell panel viability, ATPlite luminescence, 48 h; series mostly up to 57.5 µM
In short: as §1

[13] = tested on: Tov-21-G; test: as above; conditions: Gynecologic cancer cell panel viability, ATPlite luminescence, 48 h; series mostly up to 57.5 µM
In short: as §1

[14] = tested on: Tov112D; test: as above; conditions: Gynecologic cancer cell panel viability, ATPlite luminescence, 48 h; series mostly up to 57.5 µM
In short: as §1

[15] = biological target: Calcium and integrin-binding protein 1 (Homo sapiens) (UniProt Q99828); test: Primary qHTS for Identification of Calcium Integrin Binding Protein 1 (CIB1) Competitor (AID 1508620);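 further: GST tagged CIB1 binding a fluorescein labelled alphaIIb integrin peptide tracer; top concentration of the series differs between compounds; on the % scale 0 is the no-effect control and ±100 the full control effect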
Calcium and integrin-binding protein 1 (Homo sapiens), sequence (Q99828 whole entry, looked up): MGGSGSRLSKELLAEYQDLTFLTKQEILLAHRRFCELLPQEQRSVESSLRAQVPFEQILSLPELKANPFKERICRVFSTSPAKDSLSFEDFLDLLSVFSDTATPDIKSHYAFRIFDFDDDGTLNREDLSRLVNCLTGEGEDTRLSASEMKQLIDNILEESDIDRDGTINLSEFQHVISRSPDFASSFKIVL
In short: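 Fluorescence polarization competition: GST-tagged CIB1 (1 uM final) preincubated with compound 15 min at room temperature, then FITC-labelled alphaIIb peptide (100 nM final) added. After 15 min at room temperature, polarization read at Ex 480/Em 540.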

[16] = Primary redox qHTS assay for identification of artifact compounds. (AID 1845223);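 further: 0% = DMSO and 100% = reference compound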
In short: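 Amplex Red (25 uM) and HRP (250 mU/mL) in HBSS, with compounds for 15 min, then 250 uM DTT for 30 min, room temperature, dark. Fluorescence 525/598 nm read; normalized to DMSO and 10 uM DA3003; Hill fit.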

[17] = Drug repurposing screens with cells derived from glioblastoma tumor samples (AID 1345199); conditions: GBM patient neurospheres viability, ATP luminescence, 48 h; further: nearly all actives have a fitted effect of over 40% in size; further: potency means the concentration at half of the fitted maximal effect; on activity, negative = cell killing: on the % scale 0 is the no-effect control and ±100 the full control effect
In short: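 Four patient lines of CD133+ GBM neurospheres were screened at several concentrations; hits were retested in those lines plus three slower-growing GBM lines, using 48-hour treatment and ATP-based viability.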

[18] = P-glycoprotein substrates identified in KB-8-5-11 adenocarcinoma cell line, qHTS therapeutic library screen (AID 1346987); further: potency means the concentration at half of the fitted maximal effect; nearly all actives have a fitted effect of over 65% in size
In short: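 KB-8-5-11, a colchicine-selected P-gp-overexpressing KB-3-1 subline, was grown without colchicine for the assay. Cells were seeded at 500 cells/well, dosed in concentration-response and incubated 72 h at 37 degree C, 5% CO2. Viability was read by CellTiter-Glo luminescence.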

[19] = P-glycoprotein substrates identified in KB-3-1 adenocarcinoma cell line, qHTS therapeutic library screen (AID 1346986);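 further: potency means the concentration at half of the fitted maximal effect; potency is for cytotoxicity meaning loss of cell viability; nearly all actives have a fitted effect of over 60% in size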
In short: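 KB-3-1 parental and colchicine-selected P-gp-overexpressing KB-8-5-11 cells (colchicine omitted during assay), 500 cells/well, dosed in dose-response for 72 h at 37 °C; CellTiter-Glo luminescence. Cytotoxic: curve class -1.1 to -2.4, max response >50%, AC50 < 10 uM.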

Cc1c(C(=O)NCCCO)cnn1-c1nc(-c2cccc(C(F)(F)F)c2)cs1
active: Potency [2] 25.8 µM | Potency [3] 25.8 µM
inactive: Potency [1] | Potency [4] | Potency [5] | Potency [6] | Potency [7] | Potency [8] | Potency [9] | Potency [10] | Potency [11] | Potency [12] | Potency [13] | Potency [14]

O=C(/C=C/n1cnc(-c2cc(C(F)(F)F)cc(C(F)(F)F)c2)n1)NNc1cnccn1
active: Potency [2] 1.63 µM | Potency [3] 2.05 µM
inactive: Potency [1] | outcome [15] | Potency [4] | Potency [5] | Potency [6] | Potency [7] | Potency [16] | Potency [9]

CN(CC(=O)N1CCOCC1)Cc1c(Cl)cccc1NC(=O)c1ccccc1
inactive: Potency [4] | Potency [5] | activity, negative = cell killing ([17]; at 45.9 µM (top of the series), tumour line B) -3.67% | activity, negative = cell killing ([17]; at 45.9 µM (top of the series), tumour line D) -22.4% | activity, negative = cell killing ([17]; at 46.1 µM (top of the series), tumour line C) -9.11%
active: Potency ([17]; tumour line A) 35.5 µM

CC(=O)Nc1nc2c(Oc3cc(-c4ccc(C(F)(F)F)cc4)ncn3)cccc2s1
inactive: outcome [15] | Potency [4] | Potency [5] | Potency [6] | Potency [7] | Potency [16] | Potency [11] | Potency [14]
active: Potency [2] 6.49 µM | Potency [3] 4.09 µM | Potency [13] 22.4 µM

C=C1C(=O)O[C@@H]2C[C@@]3(C)CCC[C@H](C)C3=C[C@H]12
inactive: Potency [1] | outcome [15] | Potency [4] | Potency [5] | Potency [6] | Potency [7] | Potency [16] | Potency [9] | Potency [10] | Potency [11] | Potency [12] | Potency [14]
active: Potency [18] 14.6 µM | Potency [2] 14.5 µM | Potency [3] 12.9 µM

O=C(C1=CCN2c3c(cccc31)OC[C@H]2CN1CCOCC1)c1cccc2ccccc12
inactive: Potency [1] | outcome [15] | Potency [4] | Potency [5] | Potency [6] | Potency [7] | Potency [10] | Potency [11]

NC(=Nc1ccc(CCNCc2cccc(Cl)c2)cc1)c1cccs1
inactive: Potency [1] | outcome [15] | Potency [4] | Potency [5] | Potency [6] | Potency [7] | Potency [16] | Potency [8] | Potency [9] | Potency [10] | Potency [13] | Potency [14]
active: Potency [18] 23.1 µM | Potency [2] 11.5 µM | Potency [3] 11.5 µM

Nc1ncnc2c1c(I)cn2C1OC(CO)C(O)C1O (centres undefined)
active: Potency [19] 3.26 µM | Potency [18] 2.31 µM | Potency [2] 1.84 µM | Potency [3] 1.03 µM
inactive: Potency [4]
